Assay outcomes deposited in PubChem BioAssay by National Center for Advancing Translational Sciences (NCATS).
DRD3 agonist = activates the human D3 dopamine receptor | P35462 | D3R DiscoveRx beta-arrestin cells, luminescence, 90 min | max activation, % | 410,000 compounds, 0.58% hits | AID 652048; in the data active = max activation above about 30%; also: 0% is about no effect
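Agonist-mode cell screen: cells plated at 1500/well and incubated overnight at 37 °C, then exposed to library compounds for 90 min at 37 °C. Detection reagent was added for 30–60 min at room temperature, and luminescence was read.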
D1 ag = activates the human D1 dopamine receptor; P21728; HEK293 T-REx D1 cells, calcium flux, agonist mode; activation, % at 2 µM; 360,000 compounds, 1% hits; in the data active = activation above about 30%; also: 0% is about no effect
Target sequence (P21728 whole entry, looked up): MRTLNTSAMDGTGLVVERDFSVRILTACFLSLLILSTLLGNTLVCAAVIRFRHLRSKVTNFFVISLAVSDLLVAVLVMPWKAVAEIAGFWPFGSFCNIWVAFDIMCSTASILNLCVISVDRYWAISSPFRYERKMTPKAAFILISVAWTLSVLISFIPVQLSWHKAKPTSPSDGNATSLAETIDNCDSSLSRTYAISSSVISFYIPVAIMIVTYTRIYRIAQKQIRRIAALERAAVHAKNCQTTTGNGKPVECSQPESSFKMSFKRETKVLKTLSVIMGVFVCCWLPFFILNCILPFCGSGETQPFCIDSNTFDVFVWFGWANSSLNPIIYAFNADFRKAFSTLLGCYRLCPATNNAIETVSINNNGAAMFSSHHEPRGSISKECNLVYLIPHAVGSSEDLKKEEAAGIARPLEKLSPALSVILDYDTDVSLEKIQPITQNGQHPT
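Inducible HEK293 T-REx D1 cells, force-coupled to calcium signalling, were plated at 4000 cells/well with tetracycline and held overnight at 30 C. After no-wash calcium dye loading, compound-evoked calcium rise over 180 s flagged agonists.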
D1 antag = antagonists of human D1 dopamine receptor; HEK293 TREx D1 cells, calcium flux, dopamine EC80; hits give low values; activity change, negative = inhibition, % at 10 µM; 360,000 compounds, 3.2% hits; in the data active = activity change below about -30%; also: % is scaled to controls: 0 for no effect and ±100 for the full control effect
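Compound effects on dopamine-evoked calcium signalling were measured in tetracycline-induced HEK293 Trex D1 cells. Dopamine at EC80 followed a 180 s compound pre-read, and fluorescence was tracked kinetically for 180 s more.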
D3 antag = D3 dopamine receptor (human) antagonism. D3R cells, DiscoveRx beta-arrestin luminescence, antagonist mode; hits give low values. 360,000 compounds, 2.5% hits. max response, negative = inhibition, %; in the data active = max response below about -50%; inconclusive = no clear call, values can overlap the other calls; also: % is scaled to controls: 0 for no effect and ±100 for the full control effect
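Cells plated overnight at 1500 cells/well, then exposed to library compounds with dopamine controls for 90 minutes at 37 degrees C. DiscoveRx reagent added for 30–60 minutes at room temperature; luminescence read, quantitative HTS format.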
D1 potentiator = human D1 dopamine receptor positive modulation; P21728; 360,000 compounds, 0.036% hits; AID 504651; potentiation, % at 10 µM; HEK293 TREx D1 cells, calcium flux, dopamine EC20 potentiation; in the data active = potentiation above about 30%; also: 0% is about no effect
Starred values were filed as active, the others as inactive; ? = inconclusive; · = no result given. Most compounds without a hit are left out; they make up all but 6% or so of the library.

SMILES | DRD3 agonist | D1 ag | D1 antag | D3 antag | D1 potentiator
CNC(=S)/N=C/NOCc1ccc(Cl)cc1Cl | -7.3 | 22.5 | -39.3* | -17.4 | -6.1
COC(=O)c1ccc(COc2ccc3ccc(=O)oc3c2)o1 | -10.9 | 3.1 | -10.4 | -1.9 | -1.6
CCCC(=O)N1CCc2cc(OC)c(OC)cc2C1COc1ccc2c(C)cc(=O)oc2c1 (stereo not drawn) | 3.2 | -0.2 | -0.6 | · | 1.8
O=[N+]([O-])c1ccc(N2N=C(c3ccco3)CC2c2ccccc2)cc1 (stereo not drawn) | -12.3 | 49.9* | 1.2 | 20.4 | -5.5
O=[N+]([O-])c1ccc(C2Nc3cccc4cccc(c34)N2)cc1 | 1.8 | -0.3 | -0.1 | ? | -0.4
CN(CCc1ccccc1)C(C(=O)c1ccc2c(c1)OCO2)c1nnnn1-c1ccccc1NC(=O)OC(C)(C)C (stereo not drawn) | 1.3 | · | · | -29.5 | ·
C[C@@H]1CN(Cc2nnnn2CC(=O)NCCCn2cccn2)C[C@H](C)O1 | 0.9 | · | · | -14.3 | ·
O=C(CSc1nnc(-c2ccccc2O)o1)N1CCOCC1 | -7.0 | 2.5 | 4.1 | 1.3 | -3.2
O=C(C#Cc1ccccc1)c1ccc([N+](=O)[O-])cc1 | -18.1 | 3.7 | -18.0 | -71.5* | -2.4
CC(=O)Nc1nonc1-c1nnc(SCC(=O)Nc2ccc(C)c(Cl)c2)n1-c1ccccc1 | 1.7 | -0.5 | 2.9 | · | 0.3
COc1ccc(-c2cc(-c3ccccc3)nc(NN)n2)cc1OC | -8.1 | 4.5 | 2.0 | ? | -7.2
CCOc1ccc(NC2=C(Cl)C(=O)N(Cc3ccccc3)C2=O)cc1 | -6.9 | 4.0 | -30.1* | -8.8 | -7.6
CCOc1ccccc1C(=O)NCc1ccc2c(c1)CCN2C(=O)c1ccccc1 | -7.7 | 4.7 | -37.9* | · | -4.0
C[C@H](CO)N1C[C@H](C)[C@@H](CN(C)C(=O)NC2CCCCC2)Oc2ccc(NC(=O)Cn3cnnn3)cc2C1=O | -3.9 | · | · | 12.3 | ·
O=[N+]([O-])c1cccc(C=NNc2ccc3ccccc3n2)c1O | -13.1 | · | · | -54.4* | ·
CCC(=O)c1ccc2c(c1)N(CCCN(C)C)c1ccccc1S2 | -90.1 | · | · | -109.4* | ·
CCCCCCCCCCCCCCCC(=O)OC[C@H](O)[C@H]1OC(=O)C(O)=C1O | -15.1 | · | · | · | ·
CCCCC(c1nnnn1CCOC)N1CCN(Cc2ccccc2)CC1 (stereo not drawn) | -1.3 | 4.7 | -20.9 | -80.4* | 3.2
CC(=O)c1ccc(OCC(O)CN(C)Cc2cccs2)cc1 (stereo not drawn) | -4.4 | 37.1* | -43.4* | ? | 0.9
CC(C)(C)n1nnnc1C(C1CC1)N1CCN(C/C=C/c2ccccc2)CC1 (stereo not drawn) | -2.4 | · | · | ? | ·
COc1ccccc1NC(=O)NCCCN1CCN(c2cccc(Cl)c2)CC1 | 1.5 | 10.2 | -69.4* | -108.3* | -5.2
Fc1ccc(Nc2nnc(C(F)(F)F)s2)cc1Cl | -10.0 | 24.6 | -24.0 | 3.7 | 2.6
CNc1ccc(-c2cccc(C(=O)N3CCOCC3)c2)cn1 | -15.4 | · | · | ? | ·
COc1ccc(S(=O)(=O)N(NC2=NS(=O)(=O)c3ccccc32)C(=O)C(C)C)cc1 | 0.2 | 2.9 | -14.0 | 4.6 | -5.5
Cc1ccc(C)c(S(=O)(=O)C(C#N)c2nc3ccccc3nc2N2CCCC2)c1 (stereo not drawn) | -1.0 | 34.4* | -8.1 | 3.5 | -1.6
SMILES | DRD3 agonist | D1 ag | D1 antag | D3 antag | D1 potentiator
O=C(Oc1coc(CSc2ncccn2)cc1=O)c1ccco1 | 17.7 | 3.2 | -32.6* | 8.9 | -1.8
CCc1nn2c(=O)c(S(=O)(=O)Nc3ccc(C(C)C)cc3)c(C)nc2s1 | 5.0 | 12.6 | -5.3 | 30.5 | -0.3
CCN(CC)c1nc2c(c(=O)[nH]c(=O)n2C)n1CCOc1ccccc1 | 6.4 | 6.8 | 4.7 | 7.0 | 35.0*
Cc1c(NS(=O)(=O)c2cccc3nsnc23)c(=O)n(-c2ccccc2)n1C | -8.5 | 1.0 | -89.6* | -6.9 | -2.8
CCOC(=O)C1CCN(C(=O)Cn2nc(C)n3cccc3c2=O)CC1 | 0.5 | 2.9 | -1.0 | 15.3 | -8.2
COc1ccc(C(=O)N[C@H](C(=O)NCC2CCCCC2)C(C)C)cc1 | -1.1 | 159.8* | -23.3 | 15.8 | 1.7
FC(F)(F)c1nc2nc(Cl)c(Cl)nc2[nH]1 | -1.0 | · | · | -7.8 | ·
O=C(N/N=C/c1coc2ccccc2c1=O)c1ccccc1 | -0.3 | 1.1 | -43.7* | 6.7 | -7.3
Cc1ccc(S(=O)(=O)N2CCN(c3nc(CN4CCCC4)nc4sc(C)c(C)c34)CC2)cc1 | -11.6 | 0.4 | -35.2* | -15.1 | 5.3
CCOc1ccc(OCC)c(NC(=O)CCCN2C(=S)NC(C)(C)CC2C)c1 (stereo not drawn) | 0.5 | -2.5 | 14.5 | -55.9* | -2.0
CCOc1ccccc1CNCCN1CCOCC1 | -6.9 | 2.2 | 5.8 | -12.7 | -3.4
COc1cc(NS(=O)(=O)c2ccc3c(c2)CCN3S(C)(=O)=O)cc(OC)c1 | -8.9 | 10.7 | -14.6 | · | -2.6
Cc1ccc(CNC(=O)CSc2c(C(C)C)cnc3c2c(=O)n(C)c(=O)n3C)cc1 | 10.9 | 2.4 | 6.8 | · | 5.1
COc1cccc(N=Cc2c[nH][nH]c2=O)c1 | 1.9 | 0.6 | -30.7* | 17.0 | -4.1
Cc1nn(-c2ccccc2)c(Cl)c1/C=N/NC(=O)c1ccncc1 | -6.6 | 4.7 | -2.0 | -13.5 | -0.5
CCc1ccc(C(=O)NC(C(=O)NCC2CCCO2)C(C)C)cc1 (stereo not drawn) | -20.2 | 0.4 | 0.8 | -87.8* | -1.2
Oc1c(Br)cc(Cl)cc1C=Nc1ccccc1Br | -19.9 | 3.1 | -12.0 | -72.6* | -0.8
CC1CCN(CCOc2ccc(Cl)c(Cl)c2)CC1 | 1.0 | 5.5 | -6.3 | -51.3* | -6.2
CN1CCN(C2=Cc3ccccc3Sc3cc(F)c(Cl)cc32)CC1 | 0.5 | 8.2 | -69.7* | ? | -10.2
COc1cc(S(=O)(=O)NCc2ccc(F)cc2)ccc1-n1cnnn1 | -3.8 | 6.1 | -19.0 | -10.6 | -4.5
COc1ccccc1C(=O)N/C(=C\c1cn(S(=O)(=O)N(C)C)c2ccccc12)C(=O)NCCCn1ccnc1 | -14.4 | -0.8 | 19.9 | · | -1.3
Cc1cccc(CN2C(=O)c3ccccc3Sc3ccc(C(=O)NCc4cccs4)cc32)c1 | -12.1 | 4.7 | 16.8 | · | -0.8
Cc1ccc2[nH]c(=O)c3cc(C(=O)NC4CCC(C)CC4)sc3c2c1 (stereo not drawn) | 2.8 | 0.7 | -42.8* | · | -5.2
CC(C)[C@H](NS(=O)(=O)c1ccc2c(c1)OCCO2)C(=O)OCC(=O)Nc1cccc(Cl)c1Cl | -1.4 | 4.1 | -30.6* | 11.0 | -5.4
CC(C)C[C@H]1CNC(=O)C(=O)N1CC1CCN(CCc2ccccc2)CC1 | -14.5 | · | · | -76.3* | ·
CCOc1ccccc1OCCN1CCCC1 | -9.1 | 5.8 | -33.6* | 1.9 | -1.1
